The values below come from ChEMBL document CHEMBL4513146, “CO-ADD screening of Karazin Kharkiv National University (Ukraine) compounds”.

One assay concerns Klebsiella pneumoniae. The following applies: Concentration 32 ug.mL-1;; ASSAY_TEST Inhibition of Bacterial Growth; detection method Absorption (OD600); MEDIA CAMHB; plate type 384well; NBS; CORNING #3640; time 18 hr.
For a further assay, the system named is Candida albicans. Particulars: Concentration 32 ug.mL-1; ASSAY_TEST Inhibition of Fungal Growth; detection method Absorption (OD530).
The test system of the next assay is Cryptococcus neoformans. The following applies: Concentration 32 ug.mL-1; ASSAY_TEST Inhibition of Fungal Growth; detection method Resazurin; Absorption (OD600-OD570); plate type 384well; NBS; CORNING #3640. For orientation: Alamar Blue is a resazurin reagent that responds to reducing activity.

The structures appear in SMILES notation. Potency and affinity values are given separately.

Consider `Cc1cc(C)cc(N(Cc2cccc(F)c2)S(=O)(=O)c2cccn3c(C)nnc23)c1`, for which the Inhibition (in general, the relative decrease from the control value, in per cent) with Klebsiella pneumoniae was 2.61%; in the assay with Candida albicans, 2.81%; with Cryptococcus neoformans it was -7.1%.

For `CCOc1ccc(NC(=O)Cn2nc3ccc(-c4ccc(C)c(C)c4)nn3c2=O)cc1`, the values for the Inhibition in the assay on Klebsiella pneumoniae, in the assay with Candida albicans and in the assay with Cryptococcus neoformans were 4.27%, 1.39% and -10.52%, respectively.

On to `Cc1ccc(-c2ccc3nnc(CCC(=O)NCc4cccc(Br)c4)n3n2)cc1C`, for which the Inhibition in the assay on Klebsiella pneumoniae is listed as -2.24%; with Candida albicans, 4.88%; with Cryptococcus neoformans, -4.39%.

Take `Cc1ccc(Sc2ccc3nn(CC(=O)Nc4cccc(Cl)c4)c(=O)n3n2)cc1`: the figures for the Inhibition in the assay on Klebsiella pneumoniae, in the assay on Candida albicans and in the assay with Cryptococcus neoformans were -1.6%, 23.7% and -8.64%, respectively.

Consider `CCOc1ccc(-n2ccn3c(SCC(=O)Nc4ccc(C)cc4Cl)nnc3c2=O)cc1`, for which the results for the Inhibition in the assay on Klebsiella pneumoniae, in the assay on Candida albicans and in the assay on Cryptococcus neoformans were 9.51%, 5.12% and -6.58%, respectively.

For `CC(C)c1nnc2c(=O)n(CC(=O)Nc3ccc(Br)cc3F)c3ccccc3n12`, the Inhibition was 12.63% with Klebsiella pneumoniae, 1.97% in the assay on Candida albicans and -15.71% in the assay with Cryptococcus neoformans.

In the case of `O=c1n(Cc2nc(-c3ccc(Br)cc3)no2)nc2ccc(-c3ccccc3)nn12`, the Inhibition in the assay on Klebsiella pneumoniae is recorded as 7.97%; in the assay with Candida albicans, 1.04%; with Cryptococcus neoformans, -15.1%.

For `O=C(Cn1nc2c3cc(-c4ccccc4)nn3ccn2c1=O)N1CCN(c2ccccc2F)CC1`, the Inhibition is recorded as 9.85% in the assay with Klebsiella pneumoniae, 1.75% with Candida albicans and -28.45% in the assay on Cryptococcus neoformans.

On to `CSc1cccc(NC(=O)Cn2nc3c(Oc4cc(C)cc(C)c4)nccn3c2=O)c1`, for which the Inhibition was 7.88% in the assay with Klebsiella pneumoniae, 2.48% in the assay on Candida albicans and -9.76% with Cryptococcus neoformans.

For the molecule `COc1cccc(Oc2nccn3c(=O)n(CC(=O)NCc4ccccc4Cl)nc23)c1`, the Inhibition in the assay with Klebsiella pneumoniae is listed as 18.21%; with Candida albicans, -2.46%; in the assay with Cryptococcus neoformans it was -9.66%.
